The record followed here is PubChem BioAssay (NCI).

The nature of test [1]: NCI Yeast Anticancer Drug Screen. Data for the rad50 strain (AID 155).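 Note: 0% = growth of vehicle-only cultures of the same strain.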 Particulars: S. cerevisiae rad50 strain growth inhibition; at 50.0 µM; stronger effect = higher value. The gist of the method: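 Growth of the mutant yeast was measured after compound exposure and referenced to vehicle-treated cultures.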
Test [2] is described as follows: NCI Yeast Anticancer Drug Screen. Data for the mec2-1 strain (AID 157). Particulars: S. cerevisiae mec2-1 strain, at 50.0 µM, stronger effect = higher value. The method, boiled down:
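Yeast mec2-1 mutant treated with compound. Readout: growth inhibition vs vehicle controls.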

A short description of test [3]: NCI Yeast Anticancer Drug Screen. Data for the sgs1 mgt1 strain (AID 161).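 Note: 0% = growth of cultures given vehicle only.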 Particulars: S. cerevisiae sgs1 mgt1 strain, at 50.0 µM, stronger effect = higher value. The method, boiled down:
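Test agents were incubated with a DNA-repair-mutant yeast strain. Growth was then read and compared against vehicle-treated controls.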

The nature of test [4]: NCI Yeast Anticancer Drug Screen. Data for the cln2 rad14 strain (AID 165).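 Note: 0% = growth equal to vehicle treated cultures.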 Particulars: S. cerevisiae cln2 rad14 strain, at 50.0 µM, stronger effect = higher value. The gist of the method: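 cln2 rad14 yeast strain; compound exposure; growth inhibition read vs vehicle controls.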
Test [5] can be described thus: NCI Yeast Anticancer Drug Screen. Data for the bub3 strain (AID 167). To be noted: S. cerevisiae bub3 mutant strain, at 50.0 µM, stronger effect = higher value. The method, boiled down:
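Whole-cell yeast assay. The mutant strain was incubated with compounds, and growth inhibition was determined by comparison with vehicle-treated cells.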

Test [6] is described as follows: NCI Yeast Anticancer Drug Screen. Data for the mlh1 rad18 strain (AID 175). To be noted: S. cerevisiae mlh1 rad18 strain growth inhibition; at 50.0 µM; stronger effect = higher value. The gist of the method:
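Yeast w/ defined DNA-repair lesions; compound exposure; growth vs vehicle controls → % inhibition.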

Structures are written as SMILES. The panel holds about 79,000 compounds, 15% with a hit somewhere; the sample as a whole holds those more often. Values without a mark were called inactive. Activity calls are given as the source filed them. Cut-off read from the data, not from the text of the source: active = growth inhibition above about 70%; inactive = the rest.

As for `C=CCOCC1CO1` (stereo unspecified), the growth inhibition in test [1] was 9.1%; in test [2] it was -5.1%; in test [3], 11.1%; in test [4], -8.6%; in test [5] it was -1.7%; in test [6], 15.8%.

Consider `O=[N+]([O-])c1cccc([As](=O)(O)c2ccc(O)c([N+](=O)[O-])c2)c1`, for which the growth inhibition was 5.6% in test [1]; 10.2% in test [2]; 15.1% in test [3]; -4.3% in test [4]; 20.4% in test [5]; 4.65% in test [6].

With `CC(C)C1NC(C(C)C)N2C(C(C)C)N12` (stereo unspecified), the growth inhibition in test [1] is -0.05%; in test [2] it was -17.2%; in test [3], -14.3%; in test [4] it was -24.5%; in test [5] it was -2.25%; in test [6], -1.5%.

`Cc1c[nH]cn1.Cc1c[nH]cn1.Cc1c[nH]cn1.Cc1c[nH]cn1.Cc1c[nH]cn1.Cc1c[nH]cn1.N#CS.[Mn+2]`: the growth inhibition in test [1] was 6.1%; in test [2], 4.3%; in test [3], 4.35%; in test [4], -4.8%; in test [5], 4.1%; in test [6], 5.05%.

Take `CCOP(O)(=S)OCC.[Sm]`: the growth inhibition is 1.65% in test [1]; -14.6% in test [2]; -7.65% in test [3]; -43.1% in test [4]; -17.9% in test [5]; -15.8% in test [6].

Regarding `O=C(O)C(O)CO.[Pb]` (stereo unspecified), the growth inhibition in test [1] is -1.95%; in test [2], 0.35%; in test [3], -2.5%; in test [4], 12.4%; in test [5], -15.7%; in test [6] it was 9.85%.

With `CNC(=O)Oc1cc(C)cc(C(C)C)c1`, the growth inhibition in test [1] was 14.3%; in test [2], 0.05%; in test [3], 1.6%; in test [4], 9.15%; in test [5], 1.3%; in test [6], 6%.

For `[O-][Cl+3]([O-])([O-])[O-].[O]=[Ru]=[O].c1ccc(-c2ccccn2)nc1.c1ccc(-c2ccccn2)nc1`, the growth inhibition in test [1] is 21.9%; in test [2] it was 20.9%; in test [3], 22.4%; in test [4], 14.2%; in test [5], 13.7%; in test [6] it was 27.4%.

For the compound `COc1cccc(N2CCNCC2)c1`, the growth inhibition in test [1] was -5.2%; in test [2] it was -12.6%; in test [3], 12.4%; in test [4], 4.2%; in test [5], -6.6%; in test [6], 25.1%.

In the case of `COc1ccc(NC(=O)COc2cccc(Cl)c2)cc1S(=O)(=O)F`, the growth inhibition in test [1] was 3.95%; in test [2], 32.1%; in test [3], 14.4%; in test [4] it was -2.65%; in test [5], 30.1%; in test [6] it was 1.15%.

As for `N#CC(C#N)=Cc1cccc(F)c1`, the growth inhibition in test [1] is 37%; in test [2], 25.2%; in test [3], 19.4%; in test [4], 15.6%; in test [5], 20.2%; in test [6], 31.9%.

Turning to `CCOC(=O)C1C(C=C(C)C)C1(C)C` (stereo unspecified), the growth inhibition in test [1] was -14.3%; in test [2] it was -17.4%; in test [3] it was -8.8%; in test [4], -10.8%; in test [5], -16.6%; in test [6] it was -3.95%.

Regarding `CN(C)P1(N(C)C)=NP(c2ccccc2)(c2ccccc2)=NP(N(C)C)(N(C)C)=N1`, the growth inhibition is 13.3% in test [1]; 20.9% in test [2]; 47.5% in test [3]; 24.2% in test [4]; 1.9% in test [5]; 48.2% in test [6].

Turning to `CN1C(c2cccnc2)=NCC12CCCC2`, the growth inhibition is -2.95% in test [1]; -10.1% in test [2]; 6.45% in test [3]; -17.2% in test [4]; -10.2% in test [5]; -9.45% in test [6].

Regarding `COC(=O)CP(=O)(OC)OC`, the growth inhibition was 5.3% in test [1]; -24.1% in test [2]; 1.8% in test [3]; -3.15% in test [4]; 1% in test [5]; 7.2% in test [6].

On to `COC(=O)C1=CO[C@@H](C)[C@@H]2CN3CCc4c([nH]c5cc(OC)ccc45)[C@@H]3C[C@H]12`, for which the growth inhibition was -0.2% in test [1]; -28.9% in test [2]; -11.1% in test [3]; -2.9% in test [4]; -27% in test [5]; -19.2% in test [6].

Regarding `CCCCCCCCCCOP(OCCCCCCCCCC)Oc1ccccc1`, the growth inhibition in test [1] is 47.1%; in test [2], -4.9%; in test [3], 2.1%; in test [4], 10.5%; in test [5], 0.45%; in test [6], 7.45%.

With `O=CC1(c2ccccc2)CCN(Cc2ccccc2)CC1`, the growth inhibition in test [1] is 38.8%; in test [2], -16.1%; in test [3], 45.1%; in test [4], 41.3%; in test [5] it was 38.1%; in test [6] it was 17.4%.

Regarding `O=N[O-].[Co].[NH-]CC[NH-].[NH-]CC[NH-].[NH2-]`, the growth inhibition in test [1] was 5.35%; in test [2], 7.5%; in test [3], -6.25%; in test [4] it was 4.95%; in test [5] it was 4.85%; in test [6] it was -2.4%.

For `CC(=N/O)/C(C)=N\O`, the growth inhibition in test [1] is 21%; in test [2] it was 14.8%; in test [3], 5.7%; in test [4] it was 13.4%; in test [5] it was -0.4%; in test [6], 40.3%.

For `CC1(C)CN1C1=C(F)C(=O)C(N2CC2(C)C)=C(F)C1=O`, the growth inhibition in test [1] was 36.5%; in test [2] it was 68.2%; in test [3] it was 50.5%; in test [4], 8.45%; in test [5] it was 47.3%; in test [6] it was 74.3% (active).
